Laboratory results from PubChem BioAssay (NCI).
Values joined by “and” are separate entries in the source; they are usually repeats but may differ in a detail not shown here. Identical values can stand only once. About 83,000 compounds went through this panel and 20% of them were active in at least one assay; those are over-represented in the sample as a whole.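 Percent growth is the endpoint: 0 to 100 indicates growth inhibition (40 means 60% inhibition), 0 means no net growth, and negative values indicate cell death.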 Active and inactive are the calls of the source. How the source made its calls: active means growth percent below 10; inactive means the rest.

Tests used:
Assay in all cases: NCI-60 one-dose screen, 48 h (100 = growth as untreated, 0 = no growth, -100 = all killed)
Conditions in all cases: 10 µM unless noted
SR leukemia = tested on: SR leukemia
RPMI-8226 leukemia = tested on: RPMI-8226 leukemia
OVCAR-8 ovarian = tested on: OVCAR-8 ovarian
OVCAR-5 ovarian = tested on: OVCAR-5 ovarian
OVCAR-4 ovarian = tested on: OVCAR-4 ovarian
SK-OV-3 ovarian = tested on: SK-OV-3 ovarian
IGROV1 ovarian = tested on: IGROV1 ovarian
OVCAR-3 ovarian = tested on: OVCAR-3 ovarian
HS 578T breast = tested on: HS 578T breast
NCI/ADR-RES ovarian = tested on: NCI/ADR-RES ovarian

Row | Compound | growth (SR leukemia) | growth (RPMI-8226 leukemia) | growth (OVCAR-8 ovarian) | growth (OVCAR-5 ovarian) | growth (OVCAR-4 ovarian) | growth (SK-OV-3 ovarian) | growth (IGROV1 ovarian) | growth (OVCAR-3 ovarian) | growth (HS 578T breast) | growth (NCI/ADR-RES ovarian)
1 | O=C1Nc2cc(-c3ccc(NS(=O)(=O)c4ccc([N+](=O)[O-])cc4)cc3)ccc2/C1=C/c1ccc[nH]1 | 12.9% (inactive) | 13.5% (inactive) | 7.53% (active) | 27.5% (inactive) | 6.68% (active) | -16.9% (active) | 39.2% (inactive) | -29.4% (active) | 41.6% (inactive) | 24.4% (inactive)
2 | Cc1cccc(NCC(=O)N2CCN(c3ncnc4c3cnn4-c3ccccc3)CC2)c1 | 22.7% (inactive) | 75.7% (inactive) | 65.2% (inactive) | 83.8% (inactive) | 51.6% (inactive) | 67.1% (inactive) | 59.4% (inactive) | 94% (inactive) | 60.4% (inactive) | 60.6% (inactive)
3 | COc1cc(NC(=O)CSc2nnc(-c3ccc(-c4nc5ccc(Cl)cc5[nH]4)cc3)o2)cc(OC)c1OC | 35.7% (inactive) | 25% (inactive) | 62.6% (inactive) | 71.4% (inactive) | 64.8% (inactive) | 109% (inactive) | 52.7% (inactive) | 21.7% (inactive) | 53.3% (inactive) | 63.6% (inactive)
4 | COc1ccc(-c2nc3ccc(-c4nnc(SCc5ccccc5)o4)cc3[nH]2)cc1OC | 56.3% (inactive) | 44.5% (inactive) | 6.86% (active) | 34.2% (inactive) | -45.4% (active) | 62.9% (inactive) | 42.8% (inactive) | 10.7% (inactive) | 2.46% (active) | 7.16% (active)
5 | CC1(C)CC(=O)C2=C(C1)OC(N)=C(c1nc3ccccc3[nH]1)C2c1ccc(Cl)cc1 (stereo not given) | 41.4% (inactive) and 97.8% (inactive) | 45.8% (inactive) and 109% (inactive) | 69.2% (inactive) and 108% (inactive) | 101% (inactive) and 118% (inactive) | 57.6% (inactive) and 109% (inactive) | 111% (inactive) and 108% (inactive) | 62.3% (inactive) and 108% (inactive) | 47.8% (inactive) and 78.4% (inactive) | 6.8% (active) and 119% (inactive) | 78% (inactive) and 109% (inactive)
6 | CCCn1c(NC(=O)c2cccc(C(N)=O)c2)nc2ccc(CN3CCCCC3)cc21 | 31.4% (inactive) | 85.2% (inactive) | 107% (inactive) | 83.3% (inactive) | 98.5% (inactive) | 85.9% (inactive) | 72.4% (inactive) | 112% (inactive) | 111% (inactive) | 111% (inactive)
7 | Oc1ccc(F)c(Nc2nc(SCCN3CCOCC3)nc3c2cnn3CC(Cl)c2ccc(Br)cc2)c1 (stereo not given) | -2.59% (active) | 1.15% (active) | 20.2% (inactive) | 40.5% (inactive) | 31.9% (inactive) | 64.2% (inactive) | 12.5% (inactive) | 25.8% (inactive) | -23.9% (active) | 16.4% (inactive)
8 | O=C(Nc1nc2ccc([N+](=O)[O-])cc2s1)Nc1ccccc1F | 15.1% (inactive) | -19.2% (active) | 15.1% (inactive) | 15.5% (inactive) | 16.6% (inactive) | -14.2% (active) | 21.7% (inactive) | 24.6% (inactive) | 0.171% (active) | 7.3% (active)
9 | S=C(Nc1ccccc1)Nc1ccc(OCc2nc3ccc(Cl)cc3[nH]2)cc1 | 25.9% (inactive) | 66.7% (inactive) | 87.7% (inactive) | 109% (inactive) | 78.3% (inactive) | 97.1% (inactive) | 87.9% (inactive) | 84.9% (inactive) | 92% (inactive) | 83.7% (inactive)
10 | COc1ccc(NC(=O)CSc2nnc(-c3ccc(-c4nc5ccccc5[nH]4)cc3)o2)cc1 | 35.3% (inactive) | 18.4% (inactive) | -24.6% (active) | 55.4% (inactive) | 38.3% (inactive) | 98.2% (inactive) | 35.6% (inactive) | 41.4% (inactive) | 45% (inactive) | 50.1% (inactive)
11 | COc1ccc(-c2nc3ccc(-c4nnc(SCc5ccccc5)o4)cc3[nH]2)cc1 | 6.93% (active) | 7.16% (active) | -36.8% (active) | 46.8% (inactive) | -57.7% (active) | 5.77% (active) | -17.1% (active) | -33.1% (active) | -17.5% (active) | -65.6% (active)
12 | CN1CCN(C(=O)Oc2cc3c(c4ccccc24)[C@H](CCl)CN3C(=O)c2cc3cc(OCCCN4CCC4)ccc3[nH]2)[C@H]2CSSC[C@H]21 | -21.2% (active) | -31.2% (active) | -13.1% (active) | -19.6% (active) | -1.62% (active) | -16.5% (active) | 4.39% (active) | -10.9% (active) | -7.11% (active) | -29.2% (active)
13 | Nc1nnc(-c2cncc(Br)c2)c(-c2c[nH]c3ccc(Cl)cc23)n1 | 54.1% (inactive) | 48.5% (inactive) | 89.8% (inactive) | 94.2% (inactive) | 56.2% (inactive) | 103% (inactive) | 68.6% (inactive) | 100% (inactive) | 76.6% (inactive) | 63.5% (inactive)
